Source: the supplement of paper PMC6555819

Key:
Assay in all cases: PBM binding z-score (relative to random genomic background probes); higher = stronger binding; sequences stand for … in GC…GCGATTGACAGCGTAGAATGAAGG
[1] = tested on: RARb homodimer (NR concentration 270 nM)
Summary of the method: (§1)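 Regression normalization was applied to scanned fluorescence from custom Agilent 4×180K protein-binding microarrays. Before scanning, arrays were incubated 1 h with ligand-free nuclear receptor dimers, and binding was detected with antibodies against each partner (one per run). Binding z-scores use the random background probes as reference.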

[2] = tested on: RARg:RXRa (NR concentration 270 nM, RXRa partner concentration 90 nM)
Summary of the method: as §1

[3] = tested on: RARg homodimer (NR concentration 270 nM)
Summary of the method: as §1

[4] = tested on: RXRa DBDmut IVT, anti-RXR (DBD mutation: RXRa K156A/R161A, NR concentration 90 nM)
Summary of the method: as §1

[5] = tested on: RXRa homodimer (NR concentration 180 nM)
Summary of the method: as §1

[6] = tested on: THRa:RXRa (NR concentration 90 nM, RXRa partner concentration 90 nM)
Summary of the method: as §1

[7] = tested on: THRa homodimer (NR concentration 90 nM)
Summary of the method: as §1

[8] = tested on: VDR homodimer (NR concentration 270 nM)
Summary of the method: as §1

| Sequence | PBM binding z-score [1] | PBM binding z-score [2] | PBM binding z-score [3] | PBM binding z-score [4] | PBM binding z-score [5] | PBM binding z-score [6] | PBM binding z-score [7] | PBM binding z-score [8] |
| --- | --- | --- | --- | --- | --- | --- | --- | --- |
| ATACCAAGGTGATCGTCAGGTCGTTGATACTAAC | 1.14 | 1.4 | 0.502 | -0.0242 | 0.916 | 2.98 | 1.76 | 1.12 |
| TCATATAGGTAAAAGGTTAAAGTCGGTGTGGTAA | 2.41 | 3.05 | 1.54 | 2.12 | 4.88 | 2.27 | 0.509 | 0.746 |
| TCTTGTGGATCAACAGGAGGTTAAGAAAGATCGA | 0.619 | 1.18 | 0.266 | 0.248 | 0.985 | 1.01 | -0.626 | 0.119 |
| GATGCAGGGTCAGCTAGAGGCCAGAGTATGGAAA | 3.34 | 6.65 | 5.08 | 1.24 | 4.39 | 2.95 | 0.228 | 0.522 |
| CCGATTAGGTTATGGGGCATTCAGGCAACGGTGA | 1.11 | 0.701 | 0.783 | 0.4 | 0.612 | 1.19 | 0.572 | 0.143 |
| CCGAGTAAGTTATGGGGCATTCAGGCAACGGTGA | 0.181 | -0.241 | -0.0978 | 0.0937 | -0.299 | 0.0579 | -0.117 | -0.0157 |
| ATTAGTTGGTCAGCTGAGGTCACACACAATTCGG | 4.56 | 4.39 | 4.28 | 1.58 | 4.35 | 5.05 | 5.22 | 4.18 |
| GAAACGAGGGCATTCGAGTTGATAGCATGGCGAT | 0.628 | 1.26 | 1.38 | 3.03 | 1.09 | 3.47 | -0.43 | 3.34 |
| GCTAGTTGGTCAGGAAAAGGTCACACACCGGTCG | 5.07 | 5.34 | 4.46 | 0.286 | 4.98 | 3.52 | 1.64 | 1.68 |
| GATATTAGTTGAAAGGGCAACCGAATGATTCTCG | 2.28 | 1.73 | 1.61 | 1.04 | 1.58 | 0.705 | 0.0377 | 0.787 |
| TCTTGTAGATCAATAGGGGTTAAGAAAGTGCGCT | 1.26 | 1.07 | 0.498 | 1.53 | 2.18 | 2.19 | 0.19 | 0.671 |
| TAGCCTAGGTCCTGGGCCAGTATACCACGCGAAC | -0.386 | -0.497 | -0.364 | -1.66 | -0.311 | -0.414 | -0.714 | -0.78 |
| CCTTACGGGTCACTCACAGGTTATAGCATTTGGA | 3.65 | 5.9 | 4.5 | 2.04 | 4.75 | 3.07 | 0.529 | 1.28 |
| TCTAGCAGGCCAGAGGGTCACTCAGGAGGTACGG | 2.75 | 2.62 | 1.67 | 0.0347 | 2.54 | 1.74 | -0.132 | 0.271 |
| AGAACGATGGCAATGAGTTGATAGCACGGGTGGC | -1.04 | -0.249 | 0.108 | -0.297 | 0.0313 | -0.986 | -0.999 | -0.0604 |
| CTAACTAGGTCAGAACAGGACAGTGAAGGATGAT | 2.03 | 1.85 | 3.26 | 0.797 | 1.07 | 3.55 | 0.222 | -0.144 |
| GCAGACAGGAGAAACGCAGGTAACTCAGGGTGGC | -0.808 | -0.38 | -0.484 | -0.907 | -0.112 | 0.301 | -0.985 | -0.432 |
| CATACAGGGTCAGCTCGGCCAGAGTAGGGACGGC | 3.1 | 4.38 | 4.49 | 1.2 | 3.95 | 3.01 | 0.883 | 0.595 |
| AGAAGGAGGGCAATGAGTTGATAGCACGGGTGGC | 1.51 | 0.896 | 1.46 | 0.955 | 0.646 | 0.385 | 0.339 | 2.51 |
| CGTCCAAGGTGATAGGAGGTCAGTGAAGACAGAT | 3.59 | 2.56 | 2.86 | 0.227 | 1.88 | 4.34 | 1.51 | 0.846 |
| GCTTGTAGATCACGGTTAAGAAAGACTAAGCTAA | -0.369 | -0.304 | -0.36 | 0.053 | -0.526 | -0.523 | -1.01 | -0.582 |
| CGTCCAAAGTCAGAGAGGTCAGTGAATGCCGAGT | 4.21 | 2.98 | 3.26 | 1.16 | 2.65 | 2.72 | 0.954 | 2.12 |
| ATCGAAAGGTCGAGATGAGTATAGAGAAAGGGAA | 1.97 | 3.79 | 3.54 | 0.857 | 3.81 | 1.93 | -0.434 | 0.309 |
| CATCGGAGGACAACAGGAGGTCAGAGCTGCCAGA | 3.62 | 3.59 | 3.48 | 0.373 | 2.29 | 3.01 | 1.31 | 1.1 |
| TCTTGTAGATCAATAGAGGTTAAGAGAGTGCGCT | 1.02 | 0.864 | 0.443 | 0.589 | 1.46 | 2.56 | -0.485 | 0.473 |
| GCATATAGGTAATACAAGGTGAAAGACCGATTGT | 0.665 | 0.88 | 0.835 | 0.075 | 0.929 | 4.12 | 0.583 | -0.0342 |
| GGAACGAGGGCAAGCTGATAGCAGAGTTTGATGG | 0.957 | 1.17 | 1.95 | 1.68 | 0.6 | 0.878 | -0.593 | 1.03 |
| TCTGCTAGGTCAACGATGGTCAGCTCATCTGCTA | 3.24 | 3.91 | 4.62 | 1.05 | 2.41 | 3.15 | 0.671 | -0.436 |
